ANO1 block = mouse TMEM16A channel inhibition, primary screen; Q8BHY3; HEK293 TMEM16A/YFP iodide influx fluorescence, ionomycin; normalized B-score (activity score, 25-100; higher = stronger inhibition) at 10 µM; 310,000 compounds, 1.2% hits;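 active means ratio plate-corrected score three or more library SD toward inhibition, starting fluorescence score within five deviations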;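 further: score derived from kinetic fluorescence span divided by baseline fluorescence per well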
Rce1 inh = blocks yeast Ras-converting enzyme; Q03530; yeast membranes, quenched prenylated peptide cleavage fluorescence; calls only; 290,000 compounds, 0.27% hits; AID 2563;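 active means fall in fluorescence gain of 50% or more versus controls, with final raw signal at or below 3038400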
Target sequence (Q03530 whole entry, looked up): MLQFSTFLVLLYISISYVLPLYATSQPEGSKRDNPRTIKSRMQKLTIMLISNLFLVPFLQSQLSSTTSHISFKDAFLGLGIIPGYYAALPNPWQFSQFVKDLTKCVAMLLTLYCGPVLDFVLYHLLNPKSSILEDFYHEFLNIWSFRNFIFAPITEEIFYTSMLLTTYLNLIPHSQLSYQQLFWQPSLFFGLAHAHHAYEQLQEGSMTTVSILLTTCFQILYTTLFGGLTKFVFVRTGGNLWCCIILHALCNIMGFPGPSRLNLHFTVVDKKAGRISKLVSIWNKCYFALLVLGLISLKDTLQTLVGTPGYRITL
CHT PAM = allosteric activators of human choline transporter CHT. Q9GZV3. CHT-expressing cells, membrane potential dye, choline EC20; active compounds read high; LV-AA mutant CHT in HEK293 cells. B-score at 10 µM. 310,000 compounds, 0.49% hits. AID 488977;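 active means initial fluorescence not abnormally high and integrated response B-score, plate-corrected, over 3 SD above library mean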
ANO1 activ = mouse TMEM16A channel activation, primary screen; HEK293 TMEM16A/YFP-H148Q/I152L, iodide quench fluorescence; active compounds read low; B-score at 10 µM; 340,000 compounds, 0.3% hits; AID 623877;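 active means fluorescence-ratio B-score plate-corrected deviation score at least 3 library SD below zero, with starting fluorescence score within 5 deviations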;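 further: channel opened by trigger with iodide after compound preincubation; score built on the fluorescence ratio of max minus min over baseline; more negative score means more quench and so TMEM16A activation or potentiation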
Kir21 inh = blocks the mouse Kir2.1 inward-rectifier potassium channel; P35561; B-score at 10 µM; AID 1672; 310,000 compounds, 0.85% hits; HEK293-Kir2.1, FluxOR thallium flux fluorescence; active compounds read low;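 active means fluorescence ratio B-score at or below minus 3 SD of library scores, with starting-brightness B-score within 2 SD, cut at about -4.2 in these data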;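 further: channel flux triggered by added potassium and thallium sulfate stimulus; B-score of peak minus minimum fluorescence over baseline after thallium stimulus; more negative B-score means stronger Kir2.1 block with less thallium influx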
Target sequence (P35561 whole entry, looked up): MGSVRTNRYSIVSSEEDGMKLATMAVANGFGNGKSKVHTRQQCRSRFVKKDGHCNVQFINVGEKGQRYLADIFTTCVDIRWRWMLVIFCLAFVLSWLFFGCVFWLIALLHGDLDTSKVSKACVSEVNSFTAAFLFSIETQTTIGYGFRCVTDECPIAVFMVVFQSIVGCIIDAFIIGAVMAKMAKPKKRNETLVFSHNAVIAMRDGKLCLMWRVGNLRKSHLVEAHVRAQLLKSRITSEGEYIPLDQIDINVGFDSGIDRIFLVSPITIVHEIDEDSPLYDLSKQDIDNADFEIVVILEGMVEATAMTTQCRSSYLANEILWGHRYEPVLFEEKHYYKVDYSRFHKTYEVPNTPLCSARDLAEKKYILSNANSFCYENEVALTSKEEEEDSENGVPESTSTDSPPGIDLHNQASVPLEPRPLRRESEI
CHT block = human CHT choline transport inhibition. AID 488975. B-score at 10 µM. Q9GZV3. CHT-expressing cells, membrane potential dye, choline response; active compounds read low. 310,000 compounds, 0.86% hits;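 active means B-score over 3 SD under the library average, and starting fluorescence ratio not unusually high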;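 further: choline stimulus applied at its EC90 after an EC20 pre-addition; B-score computed on integrated fluorescence ratio after choline addition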
TMEM16A reconf = reconfirmed blocker of mouse TMEM16A calcium-activated chloride channel; shares compounds with ANO1 block; HEK293 TMEM16A/YFP-H148Q, iodide quench fluorescence; ionomycin added to raise cell calcium; inhibition, % at 10 µM; 2,300 compounds, 39% hits;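 active means mean duplicate percent inhibition, scaled so buffer wells are 0 and the reference blocker 100, over three buffer SD above buffer mean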
HEK293 Ca mobil = alters calcium mobilization in TMEM16A HEK293 cells, counter-screen. shares compounds with ANO1 block. TMEM16A/YFP HEK293, Fluo4 calcium mobilization. calcium response (% of ionomycin), % at 10 µM. 2,300 compounds, 2% hits. AID 652231;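 active means duplicate-averaged calcium signal over 20% of the ionomycin maximum, relative to buffer baseline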;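 further: each well's signal is peak minus trough fluorescence divided by its pre-addition baseline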
Parental YFP cnt = parental YFP-HEK293 iodide quench counter-screen activity; shares compounds with ANO1 block; ionomycin; YFP ratio F(max-min)/F0 at 10 µM; 2,300 tested, under 10 active;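 active means yellow fluorescent protein signal ratio exceeding the buffer control mean by over 5 SD of those controls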;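 further: ratio is mean of duplicate wells from kinetic YFP trace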
ClC-1 rat inh = selectivity of TMEM16A inhibitors: inhibition of rat ClC-1 chloride channel. shares compounds with ANO1 block. CHO ClC-1-YFP, iodide influx fluorescence quench; iodide control reads 0, buffer control 100. ratio percent, % at 10 µM. 2,300 tested, under 10 active. AID 652236;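 active means duplicate-mean ratio percent above the mean of iodide-only control wells, which defines zero, plus 5 of their SD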;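 further: higher percent means stronger block of ClC-1 iodide influx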
Of the large screens only hits and unclear results are named; the others gave an inactive call (follow-up assays come after a bar, where shown). A selection: hits, their analogues and other compounds. The true share with any hit is near 3.2%.

Cc1ccc(S(=O)(=O)c2cnc(-c3ccccc3)nc2N2CCCCC2)cc1	none
N/C(=N\OC(=O)COc1ccc2ccccc2c1)c1cccnc1	none
Cc1csc(NC(=O)c2cc(-c3ccccc3)nc3ccccc23)n1	none
Nc1ccc(N=Nc2ccccc2)c(N)n1	none
CC(=O)c1ccc(N2CCN(C(=O)Nc3ccc(C(C)C)cc3)CC2)cc1	ANO1 block 100 | TMEM16A reconf 29.0% | HEK293 Ca mobil inactive | Parental YFP cnt inactive | ClC-1 rat inh inactive
CN(C)NC1=CC(=[N+]2CCCC2)CC(C)(C)C1	none
Cc1ccnc2nc(C(=O)OCC(=O)NCc3cccc(Cl)c3)nn12	none (no result: ANO1 block, Rce1 inh, CHT PAM, Kir21 inh, CHT block)
NC(=O)[C@@H]1[C@@H]2C(=O)N(c3ccc(F)cc3)C(=O)[C@@H]2[C@H]2C=Cc3ccccc3N21	none | TMEM16A reconf 20.0% | HEK293 Ca mobil inactive | Parental YFP cnt inactive | ClC-1 rat inh inactive
Cc1ccccc1NC(=S)NNC(=O)c1ccoc1C	ANO1 block 100 | TMEM16A reconf inactive | HEK293 Ca mobil inactive | Parental YFP cnt inactive | ClC-1 rat inh inactive
COc1ccccc1-c1nc(C#N)c(N2CCCCCC2)o1	none
CC1=NNC(=O)C1CC(=O)N/N=C/C=C/c1ccccc1 (configuration not stated)	none
Oc1c(Br)cc(Br)cc1/C=N/c1nccs1	none (no result: ANO1 block, Rce1 inh, CHT PAM, Kir21 inh, CHT block)
Cc1cccnc1NC(=S)NC(=O)c1oc2ccccc2c1C	none
CN(C)c1ncnc2c1ncn2C1CCCO1 (configuration not stated)	none (no result: ANO1 block, Rce1 inh, CHT PAM, Kir21 inh, CHT block)
C/C(=N\NC(=S)NCCc1ccccc1)c1ccc(O)cc1O	ANO1 block 25 | TMEM16A reconf 23% | HEK293 Ca mobil inactive | Parental YFP cnt inactive | ClC-1 rat inh inactive
Cc1cc(-c2ccccc2)c2c(=O)[nH][nH]c2n1	none
CCOc1ccc(-c2nnn(CC(=O)c3ccc4c(c3)OCCO4)n2)cc1	none
CCN1CCN(CCn2c(=S)[nH]c3ccccc3c2=O)CC1	none (no result: ANO1 activ)
C=C(C)COc1ccc2c3c(c(=O)oc2c1OCC(=C)C)CCC3	ANO1 block 100 | TMEM16A reconf 17% | HEK293 Ca mobil inactive | Parental YFP cnt inactive | ClC-1 rat inh inactive
CSc1nc(-c2ccc(Cl)cc2)c(C#N)c(=O)[nH]1	none
Cc1cc(C)cc(NC(=O)COC(=O)CC2CCCC2)c1	none (no result: ANO1 block, Rce1 inh, CHT PAM, Kir21 inh, CHT block)
CCOC(=O)c1cc2ccccc2n1CCN(CC)CC	ANO1 block 25 | TMEM16A reconf inactive | HEK293 Ca mobil inactive | Parental YFP cnt inactive | ClC-1 rat inh inactive
CCCCCCCCCCCCCCCC[N+](C)(C)CCl	none (no result: ANO1 block, Rce1 inh, CHT PAM, Kir21 inh, CHT block)
O=C(CN1C(=O)NC2(CCOc3ccccc32)C1=O)NCCc1ccccc1 (configuration not stated)	none (no result: ANO1 block, Rce1 inh, CHT PAM, Kir21 inh, CHT block)
COC(=O)c1nnn(Cc2ccccc2)c1N	none
O=S(=O)(Nc1ccc(S(=O)(=O)N2CCCCC2)cc1)c1ccc(Br)s1	ANO1 block 25 | TMEM16A reconf inactive | HEK293 Ca mobil inactive | Parental YFP cnt inactive | ClC-1 rat inh inactive
Cc1ccc(-c2cc(-c3ccccc3Cl)[nH]n2)c(O)c1	none
O=C(CN1CCN(c2nc(-c3ccc(Cl)cc3)cs2)CC1)NCc1ccco1	ANO1 block 25 (no result: ANO1 activ) | TMEM16A reconf inactive | HEK293 Ca mobil 20% | Parental YFP cnt inactive | ClC-1 rat inh inactive
Cn1c2ccccc2c(=O)c2c(=O)n(Cc3ccccc3)c(-c3ccc(F)cc3)nc21	none
CCOc1ccc(S(=O)(=O)Nc2ccccc2C(=O)NCC2CCCO2)cc1 (configuration not stated)	none
O=[N+]([O-])c1cccnc1S(=O)(=O)c1ccccc1	none
Oc1ccc2ccccc2c1Br	none
COc1ccc(CN2CCN(CCC(C)C)C(CCO)C2)cc1Cn1cccn1 (configuration not stated)	none (no result: Rce1 inh)
COc1cc(C(=O)OCC(=O)N(C)C)cc(NC(=O)c2ccco2)c1OC	ANO1 block 100 | TMEM16A reconf inactive | HEK293 Ca mobil inactive | Parental YFP cnt inactive | ClC-1 rat inh inactive
CCc1ccc(S(=O)(=O)NCCc2csc(-c3ccccc3)n2)s1	ANO1 block 100, Kir21 inh -4.48 | TMEM16A reconf inactive | HEK293 Ca mobil inactive | Parental YFP cnt inactive | ClC-1 rat inh inactive
COc1ccc(C2=NS(=O)(=O)N(C)C(C(=O)N3CCc4ccccc4C3)=C2)cc1OC	ANO1 block 25 | TMEM16A reconf 26% | HEK293 Ca mobil inactive | Parental YFP cnt inactive | ClC-1 rat inh inactive
COc1cc(/C=C2\C(=N)N3N=C(S(C)(=O)=O)SC3=NC2=O)ccc1OCCOc1ccc(C)cc1	ANO1 block 25 | TMEM16A reconf inactive | HEK293 Ca mobil inactive | Parental YFP cnt inactive | ClC-1 rat inh inactive
O=C(COC(=O)c1ccc(F)c(S(=O)(=O)N2CCOCC2)c1)Nc1ccc2c(c1)OCO2	none (no result: ANO1 block, Rce1 inh, CHT PAM, Kir21 inh, CHT block)
O=C(Nc1ccccc1)N1CCC(C(=O)N2CCN(c3ccccc3F)CC2)CC1	none (no result: Rce1 inh)
S=C(NCC1CCCO1)N1CCN(c2nc(-c3ccccc3)cs2)CC1 (configuration not stated)	ANO1 block 25 | TMEM16A reconf 18% | HEK293 Ca mobil inactive | Parental YFP cnt inactive | ClC-1 rat inh inactive
CN(C)S(=O)(=O)c1ccc(NC(=O)CSc2nnc(-c3ccco3)n2N)cc1	none (no result: ANO1 block, Rce1 inh, CHT PAM, Kir21 inh, CHT block)
Cc1ccc(C(=O)N/N=C/c2cn(Cc3ccccc3)c3ccccc23)cn1	ANO1 block 25 | TMEM16A reconf inactive | HEK293 Ca mobil inactive | Parental YFP cnt inactive | ClC-1 rat inh inactive
O=C(N/N=C/c1ccccc1)C1CCCN1C(=O)c1cc([N+](=O)[O-])cc([N+](=O)[O-])c1 (configuration not stated)	none
CCOCCCNc1nc2c(C)cccn2c(=O)c1/C=C1\SC(=S)N(CC(C)C)C1=O	none | TMEM16A reconf inactive | HEK293 Ca mobil inactive | Parental YFP cnt inactive | ClC-1 rat inh inactive
Cc1ccc[n+](CC(=O)c2ccccc2)c1	none (no result: ANO1 activ)
CCCCc1cc(=O)oc2cc(C)cc(O)c12	none
Oc1ccc(N=Nc2ccccc2-c2nn[nH]n2)c(O)c1	none

Screening data from PubChem BioAssay.
